# Source: PubChem BioAssay (National Center for Advancing Translational Sciences (NCATS))
# A selection: hits, their analogues and other compounds. The true share with any hit is near 12%.
# HP1b binding inh: blocks HP1-beta chromodomain binding to methylated histone tails. P83916. AlphaScreen HP1-beta / biotin-H3K9me3 peptide binding. Potency, µM (highest dose often 114 µM), usual class: inhibitors. hit rate 0.56% among 390,000. AID 540317; note: nearly all actives have a fitted effect of over 70% in size
#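 HP1-beta protein (50 nM final) preincubated 30 min at room temperature with biotinylated H3(1-18)K9me3 peptide (50 nM) in PBS pH 7.4, 0.01% Tween-20, then compound added for 30 min. AlphaScreen streptavidin donor/nickel chelate acceptor beads (10 ug/mL final), 30 min dark, luminescence read.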
# L3MBTL1 inh: blocks human L3MBTL1; Q9Y468; AlphaScreen L3MBTL1–H3K9me1 peptide binding; Potency, µM (top dose mostly 57.1 µM), usual class: inhibitors; hit rate 0.66% among 230,000; note: nearly all actives have a fitted effect of over 60% in size
#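 Read-out is AlphaScreen signal from streptavidin donor and nickel chelate acceptor beads (10 ug/mL final each) bridging L3MBTL1 (50 nM) and biotinylated K9-monomethylated H3(1-15) peptide (75 nM), after 30 min compound exposure at room temperature.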
# Sfp inh: inhibitors of Bacillus subtilis Sfp phosphopantetheinyl transferase; Q9F4F7; Biochemical Sfp PPTase activity, qHTS; Potency, µM, hits mostly inhibitors; hit rate 3.5% among 310,000; AID 1490;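 note: the enzyme is Sfp with the accession as filed and its product quenches rhodamine fluorescence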
#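 Fluorescence-quenching assay: 15 nM Sfp-PPTase preincubated 15 min at room temperature with compound, then 5 uM rhodamine-CoA and 12.5 uM BHQ-2-labelled YbbR peptide added. Fluorescence (ex 525/em 598 nm) read at start and after 30 min; difference gives rate.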
# G9a block: blocks human histone lysine methyltransferase G9a; Q96KQ7; G9a H3K9 monomethylation, AlphaScreen, 2 h; Potency, µM (top dose mostly 102 µM), actives largely listed as inhibitors; hit rate 8.8% among 350,000; AID 504332; note: nearly all actives have a fitted effect of over 75% in size
#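 Using a bead-based AlphaScreen, monomethylated H3K9 product from 2 h room-temperature reactions (G9a 20 nM, peptide 500 nM, SAM 20 uM) was detected with 0.5 ug/mL rabbit anti-H3K9me1 antibody.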
# BAZ2B inh: blocks human BAZ2B; Q9UIF8; AID 504333; hit rate 4.4% among 360,000; AlphaScreen BAZ2B-H3K14Ac peptide displacement; Potency, µM (highest dose often 114 µM), most hits filed as inhibitors; note: nearly all actives have a fitted effect of over 60% in size
# Target sequence (Q9UIF8 whole entry, looked up): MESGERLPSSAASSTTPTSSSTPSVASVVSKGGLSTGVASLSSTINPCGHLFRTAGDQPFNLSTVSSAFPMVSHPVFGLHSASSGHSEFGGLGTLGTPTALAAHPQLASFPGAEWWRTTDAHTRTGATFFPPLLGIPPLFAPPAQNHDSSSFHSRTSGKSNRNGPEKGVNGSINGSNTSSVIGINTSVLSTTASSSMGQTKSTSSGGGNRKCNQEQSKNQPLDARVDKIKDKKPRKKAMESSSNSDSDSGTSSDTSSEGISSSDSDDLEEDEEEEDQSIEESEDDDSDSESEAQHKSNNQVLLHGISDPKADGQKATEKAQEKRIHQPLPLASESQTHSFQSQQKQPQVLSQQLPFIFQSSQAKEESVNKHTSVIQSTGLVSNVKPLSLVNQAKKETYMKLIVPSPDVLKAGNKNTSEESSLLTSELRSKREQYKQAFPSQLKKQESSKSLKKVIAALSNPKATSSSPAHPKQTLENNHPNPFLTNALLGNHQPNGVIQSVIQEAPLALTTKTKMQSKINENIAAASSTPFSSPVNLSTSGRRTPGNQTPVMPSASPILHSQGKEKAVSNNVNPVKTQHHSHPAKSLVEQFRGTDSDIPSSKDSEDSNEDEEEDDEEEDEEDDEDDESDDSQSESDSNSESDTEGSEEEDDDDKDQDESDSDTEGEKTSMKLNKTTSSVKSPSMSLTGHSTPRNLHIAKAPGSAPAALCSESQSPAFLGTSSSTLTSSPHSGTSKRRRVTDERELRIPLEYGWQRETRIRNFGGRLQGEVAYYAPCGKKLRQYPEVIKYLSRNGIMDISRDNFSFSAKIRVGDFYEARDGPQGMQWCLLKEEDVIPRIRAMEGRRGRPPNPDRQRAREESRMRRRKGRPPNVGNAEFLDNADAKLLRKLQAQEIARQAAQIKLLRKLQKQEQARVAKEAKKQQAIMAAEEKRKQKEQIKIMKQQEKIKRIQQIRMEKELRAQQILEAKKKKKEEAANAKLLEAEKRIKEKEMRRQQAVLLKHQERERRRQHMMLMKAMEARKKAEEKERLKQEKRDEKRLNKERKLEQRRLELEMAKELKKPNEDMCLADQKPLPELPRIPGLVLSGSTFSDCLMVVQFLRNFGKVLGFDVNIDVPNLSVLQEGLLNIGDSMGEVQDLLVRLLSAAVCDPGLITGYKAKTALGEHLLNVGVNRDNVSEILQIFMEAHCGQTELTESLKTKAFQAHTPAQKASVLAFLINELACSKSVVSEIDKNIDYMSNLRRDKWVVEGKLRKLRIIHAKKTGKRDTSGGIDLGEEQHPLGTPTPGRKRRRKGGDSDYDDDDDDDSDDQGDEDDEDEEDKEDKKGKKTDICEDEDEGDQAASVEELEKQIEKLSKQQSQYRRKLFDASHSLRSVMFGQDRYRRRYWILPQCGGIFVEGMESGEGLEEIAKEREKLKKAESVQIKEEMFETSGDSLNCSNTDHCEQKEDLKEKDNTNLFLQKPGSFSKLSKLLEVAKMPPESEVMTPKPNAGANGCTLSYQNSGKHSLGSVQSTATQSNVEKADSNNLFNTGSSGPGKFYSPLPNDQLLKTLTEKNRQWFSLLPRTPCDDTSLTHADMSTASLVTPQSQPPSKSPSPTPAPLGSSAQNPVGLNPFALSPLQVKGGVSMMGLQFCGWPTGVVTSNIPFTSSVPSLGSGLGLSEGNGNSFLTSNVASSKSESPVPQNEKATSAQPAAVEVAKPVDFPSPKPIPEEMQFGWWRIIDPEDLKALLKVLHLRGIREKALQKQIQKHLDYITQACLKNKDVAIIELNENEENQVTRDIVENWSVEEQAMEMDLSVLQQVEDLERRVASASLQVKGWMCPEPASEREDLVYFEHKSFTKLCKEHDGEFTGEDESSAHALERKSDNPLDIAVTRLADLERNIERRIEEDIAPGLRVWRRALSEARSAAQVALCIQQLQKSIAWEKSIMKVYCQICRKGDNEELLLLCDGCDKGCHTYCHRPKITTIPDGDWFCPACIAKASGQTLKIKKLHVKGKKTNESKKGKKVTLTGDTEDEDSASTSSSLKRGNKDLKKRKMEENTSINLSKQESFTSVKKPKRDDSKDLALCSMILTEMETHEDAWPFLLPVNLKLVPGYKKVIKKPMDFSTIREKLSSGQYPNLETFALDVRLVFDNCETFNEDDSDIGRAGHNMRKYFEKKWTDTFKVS
#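 Inhibition is scored as reduced AlphaScreen emission. The BAZ2B/b-H3(5-23)K14Ac complex (50 nM each) in PBS pH 7.4, 0.01% Tween-20 meets compound (up to 110 uM) for 30 min at RT before bead addition.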
# JMJD2A Tudor inh: blocks the human JMJD2A Tudor domain. AlphaScreen JMJD2A-Tudor / H3K4me3 peptide binding. O75164. hit rate 4.4% among 390,000. AID 504339. Potency, µM (series often up to 114 µM), most hits filed as inhibitors; note: nearly all actives have a fitted effect of over 50% in size
# A number is an active result; – = inactive; ? = inconclusive; · = no result given; ! = repeats disagree; [ ] = dose if it differs, or a comment. Calls come from the whole dose curve; as a rule, active = well fitted curve in the direction sought with a large enough effect; inconclusive = small, poorly fitted or top-dose-only effect, or another doubt; inactive = no such curve, though single readings can be large; an effect the other way counts as inactive or inconclusive.
SMILES,HP1b binding inh,L3MBTL1 inh,Sfp inh,G9a block,BAZ2B inh,JMJD2A Tudor inh
Cc1nc(-c2ccc(Cl)cc2)sc1CCNC(=O)c1ccco1,–,·,·,–,–,–
Cc1cc(F)ccc1NS(=O)(=O)c1cccc2nsnc12,–,–,–,–,–,–
O=C(CSc1nc(=O)[nH]c2c1CCCC2)Nc1ccc(Cl)c(Cl)c1,–,·,·,–,–,–
O=C(Nc1cc(F)cc(F)c1)c1ccc(NCCc2ccccc2)c([N+](=O)[O-])c1,–,–,–,–,–,–
CC(Cc1cccc(C(F)(F)F)c1)NCCOC(=O)c1ccccc1 (centres undefined),–,–,–,12.6µM!,–,–
CCSc1ccc2nnc(-c3ccc(F)cc3)n2n1,–,–,–,18µM,–,–
CC(C)OCCCNC(=S)Nc1ccc(S(N)(=O)=O)cc1,31.6µM,–,2.24µM,10µM,–,89.1µM
Cc1ccc(NC(=O)c2sc3nc(-c4ccc(F)cc4)ccc3c2N)cc1F,–,·,·,–,–,–
CS(=O)(=O)c1nc(-c2ccc(F)cc2)cc(C(F)(F)F)n1,–,–,?,44.7µM,–,–
COc1ccc(-c2cc3nnc(-c4ccccc4)nc3s2)cc1,–,–,40µM,?,–,–
Cc1cccc(N=NC(=S)NNc2cccc(C)c2)c1,44.7µM,·,·,·,·,25.1µM
O=C(O)c1cccc(Sc2cc(Cl)ccc2C(=O)O)c1,–,–,·,–[0.501 µM],56µM,89µM
CN1CCC(N(C)S(=O)(=O)c2ccc(NC(=O)COc3ccc(Br)cc3Cl)cc2)CC1,–,–,·,–[0.501 µM],?,–
CCc1ccc(NC2=NCC(c3ccccc3)S2)cc1 (centres undefined),–,–,–,–,–,–
CCOc1ccccc1N1CCN(C(=O)NC2CCCCC2)CC1,–,·,–,–,–,–
COc1ccc(NC(=O)CCn2cnnn2)cc1,–,·,·,–,–,–
COc1ccc(N=C2SC(C(=O)N3CCN(c4ccc([N+](=O)[O-])cc4)CC3)CC(=O)N2C)cc1 (centres undefined),–,–,–,·,?,–
O=C1c2ccccc2C2=Nc3ccccc3SC(c3cccc(F)c3)C12 (centres undefined),28.2µM,–,–,?,28.2µM,22.4µM
Cc1cc2c(s1)c1cnn(Cc3cc(F)c(F)c(F)c3F)c(=O)c1n2C,·,·,·,·,·,–
COc1cc(C(=O)NC(=S)Nc2ccccc2[N+](=O)[O-])cc(OC)c1OC,?,–[11.4 µM],79µM,?,?,28µM
CC(C)Cc1ccc(CC(=O)O)cc1,·,·,?,11µM,·,·
COC(=O)C1=C(C)N(Cc2ccco2)C(=O)N[C@H]1c1ccc(Br)cc1,·,–,?,50µM,?,·
Cc1ccc(S(=O)(=O)c2cn(CC(=O)Nc3ccc4c(c3)OCO4)c3ccc(F)cc3c2=O)cc1,–,·,·,–,–,–
Cc1noc(C)c1-c1nc(NC2CCNCC2)c2ccccc2n1,·,·,–,–[0.501 µM],·,·
CCOc1ccc(/C=N/NS(=O)(=O)c2ccc(C)cc2)cc1OC,–,–,–,?,–,–
SMILES,HP1b binding inh,L3MBTL1 inh,Sfp inh,G9a block,BAZ2B inh,JMJD2A Tudor inh
COc1ccc(-n2nc(C(=O)Nc3ccc(C)cn3)c3c4ccccc4n(C)c3c2=O)cc1,–,·,·,–,·,–
COc1cccc2sc(N(CCCN(C)C)C(=O)c3ccc(S(=O)(=O)N4CCCc5ccccc54)cc3)nc12,–,·,?,·,39.8µM,?
O=C(Nc1ccccc1)Nc1ccc2nnsc2c1,–,–,–,–,–,79µM
CCOC(=O)N1CCc2c(sc3c2c(=O)n(CCc2ccccc2)c(=O)n3Cc2c(F)cccc2Cl)C1,–,·,·,–,–,–
CCc1nnc(NS(=O)(=O)c2ccc(NC(=S)NC(=O)c3ccc(OC)cc3)cc2)s1,–,–,–,?,–,–
CC(=O)Nc1sc(N/N=C/c2ccc(O)cc2)nc1-c1ccc(C)cc1,39.8µM,–,–,12.6µM,?,44.7µM
Cc1ccc(S(=O)(=O)CNC(=S)c2ccc3ccccc3c2)cc1,–,·,56µM,8.9µM,?,?
CN(CC[C@@H](Oc1ccc(C(F)(F)F)cc1)c1ccccc1)CC(=O)O,·,·,–,?,·,·
CC(=O)Oc1oc(-c2ccccc2)nc1C=Nc1ccccc1,–,–,–,50.1µM,–,–
CC(C)c1ccccc1S(=O)(=O)c1cc(N)c2ncccc2c1[N+](=O)[O-],·,·,–,·,·,·
